Experimental data from PubChem BioAssay (Tox21).
Results filed as inconclusive are left out. Where a call stands in place of a potency, no number is given. Calls of active or inactive are those of the source. Unless noted, calls follow the shape of the dose curve; as a rule, active = well fitted curve in the direction sought with a large enough effect in the repeat runs; inconclusive = weak or mixed curves; inactive = no such curve, though single readings can be large; an effect the other way counts as inactive or inconclusive.

Tests used:
[1] = qHTS assay to identify small molecule antagonists of the glucocorticoid receptor (GR) signaling pathway - cell viability counter screen (AID 720693); also: nearly all actives have a fitted effect of over 55% in size
[2] = qHTS assay for identifying genotoxic compounds that show differential cytotoxicity against isogenic chicken DT40 cell lines with known DNA damage response pathways - wild type cell line (AID 743012); also: nearly all actives have a fitted effect of over 60% in size; also: potency is read from the fitted curve at half-maximal effect
Summary of the method: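 First, wild type DT40 cells were plated at 300 per well and equilibrated about 0.5 h at 37 C/5% CO2. Next, compounds in DMSO were added and exposure lasted 40 h. Finally, CellTiter-Glo was added for 30 min at room temperature and luminescence recorded.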

[3] = qHTS assay for identifying genotoxic compounds that show differential cytotoxicity against isogenic chicken DT40 cell lines with known DNA damage response pathways - Rev3 mutant cell line (AID 743014); also: nearly all actives have a fitted effect of over 55% in size; also: potency is read from the fitted curve at half-maximal effect
[4] = qHTS assay for identifying genotoxic compounds that show differential cytotoxicity against isogenic chicken DT40 cell lines with known DNA damage response pathways - Rad54/Ku70 mutant cell line (AID 743015); also: nearly all actives have a fitted effect of over 60% in size; also: potency is read from the fitted curve at half-maximal effect
[5] = qHTS assay to identify small molecule antagonists of the androgen receptor (AR) signaling pathway - cell viability counter screen (AID 743033; also: nearly all actives have a fitted effect of over 45% in size)
[6] = qHTS assay to identify small molecule antagonists of the androgen receptor (AR) signaling pathway using the MDA cell line - cell viability counter screen (AID 743041; also: nearly all actives have a fitted effect of over 45% in size)
Summary of the method: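 Same-well cytotoxicity was assessed by CellTiter-Fluor in MDA-kb2 AR-luc cells after 16 h of compound treatment under R1881 agonism.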

[7] = molecular target: Androgen receptor (Homo sapiens) (UniProt P10275); assay: qHTS assay to identify small molecule agonists of the androgen receptor (AR) signaling pathway (AID 743036; active = well fitted activation curve with a large enough effect in the signal ratio in the repeat runs, with a control signal flat, not every such curve was filed as active; the % refers to the signal ratio)
Summary of the method: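 Beta-lactamase under UAS control, stably integrated in HEK293 GripTite cells, reports receptor activation. After 16 h compound treatment, cells received FRET substrate for 2 h at room temperature before fluorescence reading.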

[8] = molecular target: Androgen receptor (Homo sapiens) (UniProt P10275); assay: qHTS assay to identify small molecule agonists of the androgen receptor (AR) signaling pathway using the MDA cell line (AID 743040; also: nearly all actives have a fitted effect of over 20% in size)
Summary of the method: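 Human breast carcinoma MDA-kb2 reporter cells (MMTV-luc, AR/GR elements) were treated for 16 h at 37C in 0% CO2 following a 5 h settling period. Signal was quantified by ONE-Glo luminescence.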

[9] = molecular target: Androgen receptor (Homo sapiens) (UniProt P10275); assay: qHTS assay to identify small molecule antagonists of the androgen receptor (AR) signaling pathway using the MDA cell line (AID 743042; also: nearly all actives have a fitted effect of over 55% in size)
Summary of the method: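 MDA-kb2 breast carcinoma cells carrying MMTV-luciferase (AR/GR responsive) were co-treated with compounds and the agonist R1881 for 16 h at 37C. Inhibition read as ONE-Glo luminescence; CellTiter-Fluor fluorescence measured in parallel for cytotoxicity.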

[10] = molecular target: Androgen receptor (Homo sapiens) (UniProt P10275); assay: qHTS assay to identify small molecule antagonists of the androgen receptor (AR) signaling pathway (AID 743035; active = well fitted inhibition curve with a large enough effect in the signal ratio in the repeat runs, not every such curve was filed as active; the % refers to the signal ratio)
Summary of the method: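 Beta-lactamase FRET read (2 h RT incubation with LiveBLAzer B/G) following 16 h of compound plus R1881 treatment of AR-UAS-bla HEK293 cells, which had been pre-incubated 4 h at 37C.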

Androgen receptor (Homo sapiens), sequence (P10275 whole entry, looked up): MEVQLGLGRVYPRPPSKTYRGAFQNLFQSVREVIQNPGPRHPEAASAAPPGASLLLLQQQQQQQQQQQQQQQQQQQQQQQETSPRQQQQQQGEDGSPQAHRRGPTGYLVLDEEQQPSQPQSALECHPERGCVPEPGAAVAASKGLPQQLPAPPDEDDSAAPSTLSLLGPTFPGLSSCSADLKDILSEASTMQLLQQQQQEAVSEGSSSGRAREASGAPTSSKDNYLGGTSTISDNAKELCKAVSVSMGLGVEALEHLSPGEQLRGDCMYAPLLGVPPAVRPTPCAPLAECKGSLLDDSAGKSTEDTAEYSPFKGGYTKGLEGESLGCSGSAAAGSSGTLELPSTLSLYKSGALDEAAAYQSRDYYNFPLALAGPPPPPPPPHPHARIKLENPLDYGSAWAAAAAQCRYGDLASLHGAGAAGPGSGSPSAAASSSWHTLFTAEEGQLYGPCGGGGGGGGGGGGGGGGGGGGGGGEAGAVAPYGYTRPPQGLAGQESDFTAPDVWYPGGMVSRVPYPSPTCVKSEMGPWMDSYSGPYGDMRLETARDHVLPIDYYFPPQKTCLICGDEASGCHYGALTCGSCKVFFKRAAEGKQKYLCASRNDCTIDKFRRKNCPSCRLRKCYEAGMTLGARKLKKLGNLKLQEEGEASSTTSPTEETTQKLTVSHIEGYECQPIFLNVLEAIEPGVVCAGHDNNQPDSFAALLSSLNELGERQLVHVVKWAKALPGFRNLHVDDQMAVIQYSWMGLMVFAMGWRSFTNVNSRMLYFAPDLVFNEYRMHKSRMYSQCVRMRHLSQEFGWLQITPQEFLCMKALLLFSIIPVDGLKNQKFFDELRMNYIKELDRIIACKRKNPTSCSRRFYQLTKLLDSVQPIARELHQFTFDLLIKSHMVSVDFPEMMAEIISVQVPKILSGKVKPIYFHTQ

| SMILES | outcome [1] | Potency [2] | Potency [3] | Potency [4] | outcome [5] | Potency [6] | outcome [7] | Potency [8] | outcome [9] | Potency [10] |
| --- | --- | --- | --- | --- | --- | --- | --- | --- | --- | --- |
| O=S(=O)(c1cccc2cnccc12)N1CCCNCC1 | inactive | inactive | inactive | inactive | inactive | inactive | – | – | – | – |
| CC(C)[N+](C)(C)CC(O)COc1cccc2ccccc12 (stereo not given) | inactive | inactive | inactive | inactive | inactive | inactive | – | – | – | – |
| C1CCCCCCCCCCC1 | inactive | inactive | inactive | inactive | inactive | inactive | inactive | inactive | inactive | – |
| O=[N+]([O-])c1ccc(CCO)cc1 | inactive | inactive | inactive | inactive | inactive | inactive | – | – | – | – |
| O=S(=O)(O)c1ccccc1O | inactive | inactive | inactive | inactive | inactive | inactive | inactive | inactive | inactive | inactive |
| CC(C)(O)C(=O)c1ccc(OCCO)cc1 | inactive | inactive | inactive | inactive | inactive | inactive | – | – | – | – |
| Cc1ncc(CSSCc2cnc(C)c(O)c2CO)c(CO)c1O | inactive | inactive | inactive | inactive | inactive | inactive | inactive | inactive | inactive | – |
| COCCOC(=O)CC#N | inactive | inactive | inactive | inactive | inactive | inactive | – | – | – | – |
| Fc1ccccc1-c1ccccc1 | inactive | inactive | inactive | inactive | inactive | inactive | – | – | – | – |
| CCCCc1ccc2cccc(S(=O)(=O)O)c2c1 | inactive | inactive | inactive | inactive | inactive | inactive | inactive | inactive | inactive | inactive |
| CCCCCCCCCCCCI | inactive | 54.7 µM (active) | 7.73 µM (active) | 27.4 µM (active) | inactive | inactive | – | – | – | – |
| CN(C)N=Nc1ccccc1 | inactive | inactive | inactive | inactive | inactive | inactive | – | – | – | – |
| Cc1cc(C)c(NC(=O)CN(CC(=O)O)CC(=O)O)c(C)c1Br | inactive | inactive | inactive | inactive | inactive | inactive | – | – | – | – |
| OCCCCCCO | inactive | inactive | inactive | inactive | inactive | inactive | – | – | – | – |
| OCc1ccccn1 | inactive | inactive | inactive | inactive | inactive | inactive | – | – | – | – |
| CCCCCCC(=O)OCC | inactive | inactive | inactive | inactive | inactive | inactive | – | – | – | – |
| CC(O)CN(CCCN(C)C)CCCN(C)C (stereo not given) | inactive | inactive | inactive | inactive | inactive | inactive | – | – | – | – |
| C=CCOCC(O)CS(=O)(=O)O (stereo not given) | inactive | inactive | inactive | inactive | inactive | inactive | – | – | – | – |
| CCCOCC(C)OCC(C)O (stereo not given) | inactive | inactive | inactive | inactive | inactive | inactive | – | inactive | inactive | inactive |
| CC(=O)NC(Cc1ccccc1)C(=O)O (stereo not given) | inactive | inactive | inactive | inactive | inactive | inactive | – | – | – | – |
| CC(=O)c1ccc(C)cc1 | inactive | inactive | inactive | inactive | inactive | inactive | – | – | – | – |
| NC(N)=NS(=O)(=O)c1ccc(N)cc1 | inactive | inactive | inactive | inactive | inactive | inactive | inactive | inactive | inactive | inactive |
| NC(CS)C(=O)O (stereo not given) | inactive | inactive | inactive | inactive | inactive | – | – | – | – | – |
| OCC(O)[C@@H](O)[C@H](O)[C@H](O)CO[C@H]1O[C@H](CO)[C@@H](O)[C@H](O)[C@H]1O (stereo not given in full) | inactive | inactive | inactive | inactive | inactive | inactive | – | – | – | – |
| C1COCCO1 | inactive | inactive | inactive | inactive | inactive | inactive | inactive | inactive | inactive | inactive |
| C=C(C)C1CC=C(C)C(O)C1 (stereo not given) | inactive | inactive | inactive | inactive | inactive | inactive | – | – | – | – |
